Measured values reported in PubChem BioAssay (NCI).
Compounds without any hit were thinned out: in the full panel of roughly 83,000, 20% have a hit.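 Single-concentration screen, 48 h exposure, 96-well plates. Endpoint: percent growth. Below 10 = active.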 Unmarked numbers belong to inactive results. Activity calls are given as the source filed them.

How the values were obtained:
Assay in all cases: NCI-60 one-dose screen, 48 h (100 = growth as untreated, 0 = no growth, -100 = all killed)
Details in all cases: 10 µM unless noted
NCI-H23 lung = test system: NCI-H23 lung
NCI-H226 lung = test system: NCI-H226 lung
NCI-H322M lung = test system: NCI-H322M lung
HOP-62 NSCLC = test system: HOP-62 NSCLC
NCI-H460 lung = test system: NCI-H460 lung
HOP-92 NSCLC = test system: HOP-92 NSCLC
NCI-H522 lung = test system: NCI-H522 lung
A549/ATCC NSCLC = test system: A549/ATCC NSCLC
786-0 renal = test system: 786-0 renal
COLO 205 colon = test system: COLO 205 colon
DU-145 prostate = test system: DU-145 prostate
K-562 leukemia = test system: K-562 leukemia
MALME-3M melanoma = test system: MALME-3M melanoma
MDA-MB-231 breast = test system: MDA-MB-231 breast
RXF 393 renal = test system: RXF 393 renal
SF-268 CNS = test system: SF-268 CNS
SF-295 CNS = test system: SF-295 CNS
SF-539 CNS = test system: SF-539 CNS
UACC-257 melanoma = test system: UACC-257 melanoma
M14 melanoma = test system: M14 melanoma

| SMILES | growth (NCI-H23 lung) | growth (NCI-H226 lung) | growth (NCI-H322M lung) | growth (HOP-62 NSCLC) | growth (NCI-H460 lung) | growth (HOP-92 NSCLC) | growth (NCI-H522 lung) | growth (A549/ATCC NSCLC) | growth (786-0 renal) | growth (COLO 205 colon) | growth (DU-145 prostate) [%] | growth (K-562 leukemia) | growth (MALME-3M melanoma) | growth (MDA-MB-231 breast) | growth (RXF 393 renal) | growth (SF-268 CNS) | growth (SF-295 CNS) | growth (SF-539 CNS) | growth (UACC-257 melanoma) | growth (M14 melanoma) |
| --- | --- | --- | --- | --- | --- | --- | --- | --- | --- | --- | --- | --- | --- | --- | --- | --- | --- | --- | --- | --- |
| CS(=O)(=O)CCN1CC2CCCC(C2)C1 | 99.7% | 121% | 127% | 103% | 110% | 109% | 97.9% | 99.9% | 95.6% | 99% | 102 | 113% | 111% | 105% | 107% | 102% | 108% | 100% | 104% | 98.6% |
| CC(=O)O[C@H](C[C@H](C(C)C)N(C)C(=O)[C@@H](NC(=O)[C@H]1CCCN1C)C(C)C)c1nc(C(=O)N[C@@H](Cc2ccccc2)C[C@H](C)C(=O)O)c(C)s1 | 30.3% | 54.8% | 52% | 29.7% | 5.67% (active) | 16.5% | -24.7% (active) | 13.3% | 22.4% | -63.2% (active) | 15.3 | 9.54% (active) | 53.9% | 15.1% | 61.6% | 29.9% | 11% | -3.18% (active) | 38.2% | 4.87% (active) |
| O=C(CC1(O)C(=O)Nc2ccc(Br)cc21)c1ccc(C(=O)NCC2CCC3(CC2)OOC2(CCCCC2)OO3)cc1 (stereo not given) | 53.7% | 61.3% | 80.1% | 31% | 36.4% | -46.3% (active) | 6.67% (active) | 36.7% | -7.61% (active) | 51.4% | 59.1 | -61% (active) | -7.48% (active) | 56.8% | 69.5% | 47.8% | 69.1% | 55% | 49.4% | 61.6% |
| COC(=O)[C@@H](C)C[C@H](Cc1ccc2ccccc2c1)NC(=O)c1csc([C@@H](C[C@H](C(C)C)N(C)C(=O)[C@@H](NC(=O)[C@H]2CCCCN2C)C(C)C)OC(C)=O)n1 | 41.7% | 80.2% | 68.6% | 64.7% | 24.2% | -5.09% (active) | 22.2% | 47.5% | 26.5% | -37.9% (active) | 46.6 | 25.7% | 63.1% | 21.2% | 49.1% | 29.4% | 56.7% | 10.4% | 77% | 24.6% |
| Cn1cc(C2=C(c3cn(C4CCN(Cc5ccccn5)CC4)c4ccccc34)C(=O)NC2=O)c2ccccc21 | 53.6% | 93.5% | 37.2% | 68% | 74.9% | 69.8% | 48.8% | 50.8% | 79.7% | 6.03% (active) | 70 | 91.3% | -3.24% (active) | 79.8% | 90.9% | 82.8% | 97.1% | 89.6% | -0.885% (active) | 16.5% |
| O=C(c1ccccc1O)c1[nH]c(Cl)c(Cl)c1-n1c(C(=O)c2ccccc2O)cc(Cl)c1Cl | -10.6% (active) | -1.5% (active) | -0.432% (active) | -9.18% (active) | 0.792% (active) | -37.6% (active) | -17.9% (active) | 3.18% (active) | -9.15% (active) | -95.7% (active) | 19.2 | 6.74% (active) | -25.5% (active) | -31.7% (active) | -19.4% (active) | 4.86% (active) | -25.5% (active) | 7.94% (active) | -24.9% (active) | -0.41% (active) |
| C=C(C)[C@@]12OC3(/C=C/C=C/CCCCC)O[C@@H]1[C@@H]1[C@@H]4O[C@]4(CO)[C@@H](O)[C@]4(O)C(=O)C(C)=C[C@H]4[C@@]1(O3)[C@H](C)[C@H]2OC(=O)c1ccccc1 | 46.3% | 79.2% | 76.6% | 22.5% | 22.1% | 35.1% | 78.8% | 32.8% | 45.8% | 4.17% (active) | 38.4 | 24.9% | 88.3% | 52% | 71% | 40.7% | 39.6% | 63.8% | 97% | 36.3% |
